Experimental data published in PubChem BioAssay AID463173 (ICCB-Longwood Screening Facility, Harvard Medical School, 2010).
About 4,300 (8.3%) of roughly 52,000 compounds were called active. For the sample, actives were picked, then their nearest neighbours and some compounds at random. Unmarked numbers belong to inactive results. Cut-off read from the data, not from the text of the source: active = survival mostly below about 52% (no sharp cut-off); inactive = mostly above about 56%.

tested on: DeltatarO mutant; experiment: S. aureus survival, RN4220 and DeltatarO strains – OD600, teichoic acid synthesis inhibitors, primary screen (AID 463173); details: S. aureus RN4220 wild type/DeltatarO growth, OD600, 18 h, active compounds read low, screened at 18.75 µg/mL (by protocol)

| SMILES | survival |
| --- | --- |
| Cc1ccc(-c2nc(S(=O)(=O)c3ccc(C)cc3)c(SCC(=O)Nc3ccc(F)cc3)o2)cc1 | 58% |
| O=C(Nc1nnc(S(=O)(=O)N2CCc3ccccc32)s1)c1ccccc1 | 12% (active) |
| COc1ccccc1N1CCN(C(=O)c2oc3ccccc3c2NC(=O)C(C)Oc2ccccc2)CC1 (stereo not drawn) | 69% |
| COc1ccccc1-c1cc(C(F)(F)F)nc(S(=O)(=O)CCCC(=O)Nc2ccc(F)c(Cl)c2)n1 | 87% |
| COc1ccccc1C(=O)c1cn(CC(=O)Nc2ccccc2F)c2nc(C)ccc2c1=O | 71% |
| CC1=CCC2C(=O)N(C3CCCCC3)C(=O)C2C1 (stereo not drawn) | 79% |
| O=C(CSc1nc2c([nH]c3ccccc32)c(=O)n1-c1ccccc1)N1CCCCC1 | 73% |
| CC(=O)Nc1ccccc1-c1nc2ccccc2n(CC(=O)Nc2ccc(C)c(Cl)c2)c1=O | 101% |
| Cc1cccc(-c2nc(C)c(CCNC(=O)C(=O)Nc3ccc(C)c(C)c3)s2)c1 | 88% |
| O=C(NCc1ccc2c(c1)CCN2C(=O)c1ccc(F)cc1)c1cc2ccccc2[nH]1 | 97% |
| COc1ccc(S(=O)(=O)N/N=C(/C2CCCCC2)C(F)(F)F)cc1 | 35% (active) |
| CCc1ccccc1NC(=O)Cn1c(=O)n(CCc2ccccc2)c(=O)c2ccccc21 | 89% |
| COc1ccc(C(=O)/C=C/c2cn(CC(O)CN3CCc4ccccc43)c3ccccc23)cc1 (stereo not drawn) | 58% |
| COCCCNC(=O)CSc1nc2nc(C)c(Cc3ccccc3Cl)c(C)n2n1 | 61% |
| CCOc1ccc(CCNC(=O)CCn2c(=O)c3cccn3c3ccc(F)cc32)cc1 | 50% |
| COc1cc(C2C(C(=O)OCC(C)C)=C(C)N=C3SCCC(=O)N32)ccc1OCc1ccccc1 (stereo not drawn) | 46% (active) |
| CCCCNC(=O)CSc1nc2ccccc2nc1Cc1ccc(C)cc1 | 87% |
| Cc1ccc(-n2c3c(cc(C(=O)Nc4ccccc4C(N)=O)c2=O)C(=O)CC(C)(C)C3)cc1 | 49% |
| CCCCNc1nc2c(S(=O)(=O)c3ccc(C)cc3)nnn2c2ccsc12 | 114% |
| CC(C)CC(=O)Nc1cccc(-c2nc3ccccc3[nH]2)c1 | 68% |

| SMILES | survival |
| --- | --- |
| COc1cc(C=Nc2ccc3[nH]c(=O)[nH]c3c2)ccc1OC(C)=O | 85% |
| CCc1ccc(N(CC)C(=O)c2cc3c(=O)oc4ccc(C)cc4c3s2)cc1 | 42% (active) |
| O=C(NCC(c1ccco1)S(=O)(=O)c1ccc(Cl)cc1)c1ccc(C(F)(F)F)cc1 (stereo not drawn) | 17% (active) |
| COc1ccc(CCNC(=O)CCc2c(C)nc3c4cccnc4nn3c2C)cc1OC | 87% |
| CCOC(=O)c1c(NC(=O)COc2ccc(F)cc2)sc2c1CCC(C)C2 (stereo not drawn) | 70% |
| O=C(CCc1cn(Cc2ccccc2Cl)c2ccccc12)NC1CCCCC1 | 71% |
| Cc1cccc(CNC(=O)CCn2c(=O)c3cccn3c3ccc(F)cc32)c1 | 92% |
| CCC1Oc2ccc(C)cc2N(CC(=O)NCCc2ccccc2)C1=O (stereo not drawn) | 80% |
| Cc1ccc2oc(C(=O)Nc3sc4c(c3C(=O)NCc3ccco3)CCC4)cc(=O)c2c1 | 82% |
| COc1ccc(OC)c(NS(=O)(=O)c2ccc3c(c2)C(C)(C)C(=O)N3C)c1 | 48% (active) |
| CCn1ccc2cc(S(=O)(=O)N3CCC(C(=O)NCCc4ccccc4)CC3)ccc21 | 102% |
| CCOC(=O)c1cc(-c2ccc(F)cc2)n(CC(=O)NC2CCCCCC2)c1C | 76% |
| COc1cccc(NC(=O)c2oc3ccccc3c2NC(=O)C2CCCCC2)c1 | 66% |
| Cc1ccc(N2CCN(C(=O)c3cn(C)c4ccc(S(=O)(=O)N(C)C5CCCCC5)cc4c3=O)CC2C)cc1 (stereo not drawn) | 91% |
| COc1ccc(C2=NC(c3ccncc3)=Nc3ccc(Br)cc3N2)cc1 | 82% |
| COc1ccc(NC(=O)CC(C)S(=O)(=O)c2cc3c(cc2C)NC(=O)CO3)cc1OC (stereo not drawn) | 88% |
| CCCNC(=O)c1ccc2c(c1)ncn2-c1ccc(C)cc1C | 75% |
| O=C(COc1ccc(Cl)cc1)Nc1ccc(O)c(-c2nc3ccccc3s2)c1 | 94% |
| COc1ccc(NC(=O)CSc2nc3ccccc3nc2N2CCCCC2)cc1 | 18% (active) |
| Cc1cc(C)cc(NC(=O)Cn2c(=O)n(Cc3ccco3)c(=O)c3oc4ccccc4c32)c1 | 106% |

| SMILES | survival |
| --- | --- |
| O=C(COC(=O)c1ccccn1)Nc1ccccc1 | 101% |
| O=S(=O)(c1ccc(Cl)cc1)c1nc(-c2ccco2)oc1SCc1ccccc1F | 62% |
| Cc1ccc(N2CCN(c3nc4ccccc4c4nnc(C)n34)CC2)c(C)c1 | 101% |
| CCN(CC)S(=O)(=O)c1nnc(NC(=O)c2ccccc2Cl)s1 | 70% |
| Cc1ccc(-n2ncc(C(=O)Nc3ccc4c(c3)OCO4)c2C2CCN(C(=O)OC(C)(C)C)CC2)cc1 | 79% |
| COC(=O)c1ccccc1NC(=O)c1cc(CN2CCCC2)on1 | 75% |
| COC(=O)c1c(C)sc(-c2c(-c3ccc4c(c3)OCCO4)[nH]c3c2c(=O)n(C)c(=O)n3C)c1O | 43% (active) |
| O=C(Nc1cnn(Cc2ccc(Cl)cc2Cl)c1)c1noc2c1CCc1ccccc1-2 | 47% (active) |
| O=C(Nc1nnc(N2CCCCCC2)s1)Nc1cc(F)ccc1F | 103% |
| Cc1c(NC(=O)c2cc(-c3cccc(Cl)c3)on2)c(=O)n(-c2ccccc2)n1C | 55% |
| COc1cccc(CNC(=O)CCS(=O)(=O)c2cc3c4c(c2)CCN4C(=O)CC3)c1 | 68% |
| CCc1ccc(NC(=O)CSc2nc(C)c(C(=O)Nc3ccc(Cl)cc3)c(-c3ccc(OC)cc3)c2C#N)cc1 | 92% |
| CCOc1ccc(NC(=O)Cn2cc(C(=O)c3ccc(F)cc3)c(=O)c3cc4c(cc32)OCCO4)cc1 | 65% |
| C=CCn1c(C(=O)OCC)cc2oc(C)cc21 | 119% |
| Cc1ccc(Nc2cc(C(=O)NCc3cccs3)c3ccccc3n2)c(C)c1 | 72% |
| O=C(CCNS(=O)(=O)c1ccc2c(c1)CCN2C(=O)C1CC1)N1CCN(c2cccc(Cl)c2)CC1 | 122% |
| Cc1cc(=O)[nH]c2nnc(SCC(=O)NC(C)(C)C)n12 | 77% |
| COc1cc(CNCCSc2nnnn2C)cc(Cl)c1OCc1ccccc1 | 44% (active) |
